# Measured values: PubChem BioAssay AID485353 (National Center for Advancing Translational Sciences (NCATS), 2010)
# Screen size: about 330,000 compounds; about 610 (0.18%) were called active. Inconclusive results (about 2%) are left out. What follows is part of a selection rich in actives, with near analogues and random picks from the rest. A number with no mark means an inactive call. The call rests on the fitted dose curve.
# Test: qHTS of Yeast-based Assay for SARS-CoV PLP; further: nearly all actives have a fitted effect of over 55% in size; on activity, positive = growth rescue: 0% is about no effect
# Settings: S. cerevisiae expressing SARS-CoV PLpro; Potency: growth rescue; series mostly up to 32.9 µM; activity, positive = growth rescue: at the top concentration
# Potency means the concentration at half of the fitted maximal effect.
Structure (SMILES),"activity, positive = growth rescue",Potency
CC(C)CCNC(=O)C1CCCN(S(=O)(=O)c2ccc(F)cc2)C1 (stereo not given),-1.9%,
O=c1c(Cl)c(NCc2ccc(F)cc2Cl)cnn1C12CC3CC(CC(C3)C1)C2,-19.4%,
O=C(CN1C(=O)/C(=C/c2ccccc2F)Sc2ccccc21)NCc1cccnc1,1.48%,
S=C(NCC1COc2ccccc2O1)Nc1ccc(Br)cc1 (stereo not given),1.94%,
Cc1ccc(NC(=O)COc2ccc(-n3ccnc3)cc2)cc1Cl,-21.9%,
Cc1ccc(/C=N/NC(=O)C2=NNC(c3ccccc3)(c3ccccc3)C2)c(O)c1,,3.55 µM (active)
COc1ccc(-c2[nH]ncc2/C=N/NC(=O)c2cc(Br)ccc2O)c(OC)c1,26.5%,
CC(C)c1c(C(=O)N/N=C/c2ccccc2C(=O)O)nnn1-c1nonc1N,,5.01 µM (active)
COc1ccc(CNC(=O)C(=O)NCC2OCCN2C(=O)c2ccc(OC)cc2)cc1 (stereo not given),-2.26%,
Cc1ccc(N2C(=O)S/C(=C/c3cn(C)c4ccccc34)C2=O)cc1,-0.142%,
COc1ccc(NC(=O)C(=O)NCC(c2ccco2)N2CCc3ccccc3C2)cc1 (stereo not given),-16.8%,
O=C(COC(=O)Cc1ccccc1F)NNC(=O)c1ccc(Cl)cc1,3.87%,
CCN(CC)c1ccc(/C=N/Nc2nc(C)cc(C)n2)c(O)c1,,5.01 µM (active)
COC(=O)c1ccc(/C=N/OCC(=O)Nc2cc(F)ccc2F)cc1,0.314%,
CC(C)(Oc1ccc(Cl)cc1)C(=O)OCC(=O)NCCc1ccc(S(N)(=O)=O)cc1,2.28%,
c1ccc2cc3c(NCCN4CCOCC4)ccnc3cc2c1,-6.02%,
CC(C)c1c(C(=O)N/N=C/c2ccc(-c3ccccc3)cc2)nnn1-c1nonc1N,4.62%,
C=CCn1c(C23CC4CC(CC(C4)C2)C3)n[nH]c1=S,,11.2 µM (active)
CCCCOC(=O)CNc1nnc(SCC(=O)OCC)[nH]c1=O,-2.39%,
CC(=O)c1cn(CCCCCCCCCCn2cc(C(C)=O)c(=O)[nH]c2=O)c(=O)[nH]c1=O,-0.869%,

Structure (SMILES),"activity, positive = growth rescue",Potency
CN(C(=O)COC(=O)CCCc1c[nH]c2ccccc12)c1c(N)n(Cc2ccccc2)c(=O)[nH]c1=O,2.28% [at 6.58 µM],
Cc1ccccc1Cn1nc(C)c(NC(=O)C(F)(F)F)c1C,18.9%,
CCc1ccccc1NC(=O)CN(C)S(=O)(=O)c1ccc2c(c1)c(=O)n(C)c(=O)n2C,7.46%,
COc1cccc(C(CC(=O)NCCN2CCOCC2)NS(=O)(=O)c2ccc(C)cc2)c1OC (stereo not given),2.49%,
COc1cccc(NC(=S)NC(=O)c2c(Cl)c(C)nn2C)c1,8.27%,
Fc1ccc(CNCc2ccc(Br)cc2)cc1,-2.89%,
CCN(CC)c1ccc(/C=N/NC(=O)c2cnccn2)c(O)c1,4.67%,
COc1ccc(CCNC(=O)COC(=O)c2ncc(Cl)c(Cl)c2Cl)cc1OC,0.326%,
CC12CCC(C(=O)N(NC(=O)c3ccccc3O)C1=O)C2(C)C (stereo not given),,2.82 µM (active)
Cc1nc2ccccc2n1C(=O)N1CCOCC1,20.8%,
Cc1sc(NC(=O)C2=COCCO2)c(C#N)c1C,2.2%,
CC1(c2ccc(Cl)cc2Cl)NC(=O)N(CC(=O)Nc2cccnc2Cl)C1=O (stereo not given),0.863%,
CCC(C)NC(=O)C1CCCN(C(=O)NC2CCCCC2)C1 (stereo not given),2.48%,
CC(C)C(C)NC(=O)COc1nc2ccccc2nc1N(C)C1CCCCC1 (stereo not given),1.94%,
O=S(=O)([N-]c1nc2ccccc2nc1-[n+]1ccc(Cc2ccccc2)cc1)c1ccc(Br)s1,-1.28%,
O=C(Cn1cc(/C=N/NC(=O)c2cccc(C(F)(F)F)c2)c2ccccc21)Nc1ccc(F)cc1,1.14%,
COc1ccc(C2N=C(N)N=C(N)N2c2ccccc2)cc1OC (stereo not given),14.8%,
Cn1c(SCC(=O)NC2CCCCC2)nnc1-c1ccc(N)cc1,0.0296%,
CC(C#N)OC(=O)c1cccnc1SCC(=O)Nc1ccc2c(c1)OCO2 (stereo not given),-0.388%,
COc1ccc(CCN2CC(C(=O)NCCN3CCNC3=O)CCC2=O)cc1 (stereo not given),-2.52%,

Structure (SMILES),"activity, positive = growth rescue",Potency
O=C(C(NS(=O)(=O)c1cccc2nsnc12)c1ccccc1)N1CCN(c2ccccc2)CC1 (stereo not given),3.85%,
Cc1cc2ccccn2c1C(=O)c1cccc(S(=O)(=O)N2CCOCC2)c1,1.01%,
O=C(NN1C(=O)C2C3C=CC(C3)C2C1=O)c1ccco1 (stereo not given),15%,
O=C(NCCCn1ccnc1)C(=O)NCC1OCCN1S(=O)(=O)c1cc(F)ccc1F (stereo not given),0.943%,
Cc1cccc(N=C2NC(=O)/C(=C/c3cn(C)c4ccccc34)S2)c1,,15.8 µM (active)
O=C(NC1CCN(S(=O)(=O)c2ccc(F)cc2)CC1)c1ccccc1,0.666%,
Cc1cc2c(cc1S(=O)(=O)CCC(=O)NCc1ccccc1)OCC(=O)N2,0.684%,
CC1CN(S(=O)(=O)c2ccccc2)C(C)CN1S(=O)(=O)c1ccccc1 (stereo not given),7.74%,
COC(=O)[C@]1(C)CCC[C@@]2(C)C3CC[C@]4(OC(C)=O)C[C@@]3(CCC21)CC4=NO (stereo not given in full),-11.5%,
Cc1cc(C)c2nc3nc(C)cc(C)c3c(N)c2c1,-3.61%,
COc1ccc(NC(=O)C(NC(C)=O)C(=O)NCc2ccccc2Cl)cc1 (stereo not given),-3.2%,
O=C(CSc1ncnc2c1cnn2CCc1ccccc1)Nc1ccc(F)cc1,-3.59%,
N#Cc1ccc(-c2nc3cc(C#N)c(C#N)cc3nc2-c2ccccc2)cc1C#N,-3.02%,
CCOCCCNC(=O)C(NC(=O)c1ccc(=O)[nH]c1)c1ccc(Cl)cc1 (stereo not given),1.05%,
Cc1cc2ccccc2n2c(SCC(=O)N3CCN(C(=O)c4ccco4)CC3)nnc12,1.3%,
Cc1cc(C)c[n+](-c2nc3ccccc3nc2[N-]S(=O)(=O)c2cccs2)c1,,11.2 µM (active)
CC1CCCCC1NC(=O)/C(C#N)=C/C=C/c1ccccc1[N+](=O)[O-] (stereo not given),-0.169%,
COC(=O)c1cc(OC)c(OC)cc1NC(=O)CSc1ccc(C)cc1,5.7%,
Cc1ccc(C(=O)COC(=O)CCN2C(=O)C3C4CC(C(Br)C4Br)C3C2=O)cc1 (stereo not given),,12.6 µM (active)
CSc1nsc(SCC(=O)Nc2cc(C(=O)O)ccc2C)n1,-10.5%,
